Assay results: the supplement of paper PMC10849652
Of roughly 8,800 targets only a part is listed; those with a hit were picked by preference. About 0.5% of all pairs of compound and target were hits.

Tests used:
Assay in all cases: log2 fold change, soluble protein after heating vs DMSO (PISA); higher = thermal stabilisation; K562 lysate, 10 uM; active = over 0.2 and 3.5 SD of the protein, either way, in both replicates (recomputed)
[1] = compound: NCC(=O)Nc1ccc(-n2nc(C(F)(F)F)cc2-c2ccc3c(ccc4ccccc43)c2)cc1
Summary of the method: (§1)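 Pellets of K562 cells were dounce-homogenised in PBS pH 7.4 with 1 mM MgCl2, and the crude extract was held at 1 mg/mL protein for a 30 min treatment with 10 μM compound. Aliquots were heated for 3 min over 48°C-58°C and pooled before NP-40 was added to 0.5% at 4°C. The supernatant from 21,000xg for 90 min was quantified by TMTpro 16plex LC-MS/MS with channel sums equalised. Values are reported from duplicates as log-two fold change in thermal stability relative to solvent controls.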

vorinostat = compound: O=C(CCCCCCC(=O)Nc1ccccc1)NO [vorinostat]
Summary of the method: as §1

silmitasertib = compound: O=C(O)c1ccc2c(c1)nc(Nc1cccc(Cl)c1)c1ccncc12 [silmitasertib]
Summary of the method: as §1

[2] = compound: O=C1NC(=O)C(c2cnc3ccccn23)=C1c1cn2c3c(cc(F)cc13)CN(C(=O)N1CCCCC1)CC2
Summary of the method: as §1

entospletinib = compound: c1cn2cc(-c3ccc4cn[nH]c4c3)nc(Nc3ccc(N4CCOCC4)cc3)c2n1 [entospletinib]
Summary of the method: as §1

Measured: log2 fold change

UBIAD1 (UniProt Q9Y5Z9)
inactive: [1] -0.061 | vorinostat 0.042 | silmitasertib 0.04 | [2] 0.032 | entospletinib 0.058

TRIM65 (UniProt Q6PJ69)
Chain of UniProt Q6PJ69 (Q6PJ69 whole entry, looked up): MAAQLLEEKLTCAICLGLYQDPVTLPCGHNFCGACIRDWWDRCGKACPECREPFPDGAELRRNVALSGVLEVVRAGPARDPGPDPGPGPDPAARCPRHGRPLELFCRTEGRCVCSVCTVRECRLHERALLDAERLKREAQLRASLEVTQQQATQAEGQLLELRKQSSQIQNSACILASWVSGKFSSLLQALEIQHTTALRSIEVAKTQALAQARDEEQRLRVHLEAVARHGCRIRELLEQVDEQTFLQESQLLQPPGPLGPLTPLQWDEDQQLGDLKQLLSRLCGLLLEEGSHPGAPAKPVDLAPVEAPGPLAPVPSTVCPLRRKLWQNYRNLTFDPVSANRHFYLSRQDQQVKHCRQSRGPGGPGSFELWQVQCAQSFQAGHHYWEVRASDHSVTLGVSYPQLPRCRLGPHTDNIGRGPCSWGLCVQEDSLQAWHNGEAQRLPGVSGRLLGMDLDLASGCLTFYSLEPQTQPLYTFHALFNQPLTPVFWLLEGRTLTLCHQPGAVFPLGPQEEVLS
inactive: [1] 0.018 | vorinostat -0.094 | silmitasertib -0.006 | [2] 0.002 | entospletinib -0.009

TK1 (UniProt K7ERV3)
inactive: [1] -0.018 | vorinostat 0.086 | silmitasertib 0.01 | [2] -0.014 | entospletinib -0.013

TPM3 isoform 2 (UniProt P06753)
Chain of UniProt P06753 (P06753 whole entry, looked up): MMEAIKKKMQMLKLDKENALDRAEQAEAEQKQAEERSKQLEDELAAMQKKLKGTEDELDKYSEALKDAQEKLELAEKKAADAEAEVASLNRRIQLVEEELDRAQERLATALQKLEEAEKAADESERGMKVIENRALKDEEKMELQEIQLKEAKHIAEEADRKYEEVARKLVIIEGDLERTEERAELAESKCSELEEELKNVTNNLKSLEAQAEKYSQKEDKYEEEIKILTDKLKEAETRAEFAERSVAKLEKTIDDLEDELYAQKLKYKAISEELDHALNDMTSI
inactive: [1] -0.032 | vorinostat 0.048 | silmitasertib 0.011 | [2] -0.047 | entospletinib -0.029

TERF2IP (UniProt Q9NYB0)
inactive: [1] 0.038 | vorinostat 0.072 | silmitasertib 0.008 | [2] 0.011 | entospletinib 0.011

THADA (UniProt Q6YHU6)
active: vorinostat -0.456
inactive: [1] 0.009 | silmitasertib 0.013 | [2] 0.015 | entospletinib 0.006

TFPI (UniProt P10646)
Chain of UniProt P10646 (P10646 whole entry, looked up): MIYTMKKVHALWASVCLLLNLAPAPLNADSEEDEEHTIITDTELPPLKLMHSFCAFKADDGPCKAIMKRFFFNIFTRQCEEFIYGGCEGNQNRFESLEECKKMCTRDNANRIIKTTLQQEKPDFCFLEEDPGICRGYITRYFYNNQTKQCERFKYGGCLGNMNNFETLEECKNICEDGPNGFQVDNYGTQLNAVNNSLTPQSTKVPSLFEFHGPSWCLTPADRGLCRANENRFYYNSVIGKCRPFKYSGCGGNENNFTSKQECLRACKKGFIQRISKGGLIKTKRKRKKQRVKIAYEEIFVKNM
inactive: [1] 0.067 | vorinostat 0.106 | silmitasertib 0.01 | [2] -0.063 | entospletinib -0.057

UBR1 (UniProt Q8IWV7)
Chain of UniProt Q8IWV7 (Q8IWV7 whole entry, looked up): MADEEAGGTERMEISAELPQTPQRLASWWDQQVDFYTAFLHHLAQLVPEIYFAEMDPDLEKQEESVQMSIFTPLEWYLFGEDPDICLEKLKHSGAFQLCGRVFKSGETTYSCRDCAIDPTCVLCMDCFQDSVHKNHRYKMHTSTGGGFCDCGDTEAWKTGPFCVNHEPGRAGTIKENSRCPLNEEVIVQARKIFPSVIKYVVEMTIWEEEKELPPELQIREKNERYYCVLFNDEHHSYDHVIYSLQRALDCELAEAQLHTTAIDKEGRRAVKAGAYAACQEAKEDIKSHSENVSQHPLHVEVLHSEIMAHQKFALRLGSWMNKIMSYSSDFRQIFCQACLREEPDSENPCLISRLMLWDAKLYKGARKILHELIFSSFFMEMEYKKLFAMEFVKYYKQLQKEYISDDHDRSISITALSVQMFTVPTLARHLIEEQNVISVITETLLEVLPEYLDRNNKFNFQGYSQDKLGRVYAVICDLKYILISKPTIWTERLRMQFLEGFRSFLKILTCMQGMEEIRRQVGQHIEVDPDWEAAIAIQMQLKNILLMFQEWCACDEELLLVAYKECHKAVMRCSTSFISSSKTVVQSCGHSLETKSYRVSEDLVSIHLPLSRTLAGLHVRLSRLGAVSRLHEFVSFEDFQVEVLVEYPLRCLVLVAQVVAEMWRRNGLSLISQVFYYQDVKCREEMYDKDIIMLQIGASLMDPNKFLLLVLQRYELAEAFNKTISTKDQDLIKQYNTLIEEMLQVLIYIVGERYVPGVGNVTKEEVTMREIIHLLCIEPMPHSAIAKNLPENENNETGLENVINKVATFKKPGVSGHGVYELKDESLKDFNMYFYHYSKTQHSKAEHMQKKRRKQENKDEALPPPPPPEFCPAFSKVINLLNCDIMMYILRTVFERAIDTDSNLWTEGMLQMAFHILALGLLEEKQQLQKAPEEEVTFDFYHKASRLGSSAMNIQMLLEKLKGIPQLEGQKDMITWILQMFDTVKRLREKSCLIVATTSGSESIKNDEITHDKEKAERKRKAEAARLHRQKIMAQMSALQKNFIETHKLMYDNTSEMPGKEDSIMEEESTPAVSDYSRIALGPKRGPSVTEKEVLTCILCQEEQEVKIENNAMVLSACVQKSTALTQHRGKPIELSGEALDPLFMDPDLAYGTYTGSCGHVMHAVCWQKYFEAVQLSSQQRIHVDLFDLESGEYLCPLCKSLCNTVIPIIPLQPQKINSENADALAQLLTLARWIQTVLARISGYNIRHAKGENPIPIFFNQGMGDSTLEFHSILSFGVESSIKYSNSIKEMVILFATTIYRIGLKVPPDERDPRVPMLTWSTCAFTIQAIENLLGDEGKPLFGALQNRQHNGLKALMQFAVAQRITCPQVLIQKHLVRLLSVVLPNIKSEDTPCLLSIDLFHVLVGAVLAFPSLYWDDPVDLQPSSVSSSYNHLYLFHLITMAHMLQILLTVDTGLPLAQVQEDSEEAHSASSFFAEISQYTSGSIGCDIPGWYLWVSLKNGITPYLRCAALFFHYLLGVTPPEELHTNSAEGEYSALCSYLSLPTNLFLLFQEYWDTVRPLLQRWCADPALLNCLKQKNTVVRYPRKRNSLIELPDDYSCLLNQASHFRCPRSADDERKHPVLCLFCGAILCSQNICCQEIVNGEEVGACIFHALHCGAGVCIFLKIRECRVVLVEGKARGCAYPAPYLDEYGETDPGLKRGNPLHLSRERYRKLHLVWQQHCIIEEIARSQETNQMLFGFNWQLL
active: vorinostat -0.239
inactive: [1] -0.04 | silmitasertib 0.025 | [2] 0.008 | entospletinib -0.024

TMPO (UniProt P42166)
inactive: [1] 0.037 | silmitasertib -0.057 | [2] 0.009 | entospletinib -0.029
active: vorinostat -0.569

TBRG4 (UniProt Q969Z0)
Chain of UniProt Q969Z0 (Q969Z0 whole entry, looked up): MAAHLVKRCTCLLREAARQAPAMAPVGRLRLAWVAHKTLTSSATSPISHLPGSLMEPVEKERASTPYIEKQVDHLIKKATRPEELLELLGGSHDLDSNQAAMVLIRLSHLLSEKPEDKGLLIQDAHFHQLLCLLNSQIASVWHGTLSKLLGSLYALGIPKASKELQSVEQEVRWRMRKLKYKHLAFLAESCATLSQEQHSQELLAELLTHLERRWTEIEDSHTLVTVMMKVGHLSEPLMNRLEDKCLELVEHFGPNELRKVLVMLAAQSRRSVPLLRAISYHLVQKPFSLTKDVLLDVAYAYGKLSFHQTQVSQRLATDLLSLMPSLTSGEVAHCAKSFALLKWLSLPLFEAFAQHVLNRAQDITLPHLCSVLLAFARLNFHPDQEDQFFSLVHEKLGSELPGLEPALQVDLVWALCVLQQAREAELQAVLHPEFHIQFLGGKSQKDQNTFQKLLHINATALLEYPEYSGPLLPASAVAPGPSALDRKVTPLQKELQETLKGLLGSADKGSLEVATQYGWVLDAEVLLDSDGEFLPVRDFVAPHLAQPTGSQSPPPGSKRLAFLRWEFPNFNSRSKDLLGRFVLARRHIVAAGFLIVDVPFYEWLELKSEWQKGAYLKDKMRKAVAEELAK
inactive: [1] 0.017 | vorinostat -0.238 | silmitasertib 0.034 | [2] 0.008 | entospletinib 0.042

TROAP (UniProt Q12815)
active: vorinostat -0.382
inactive: [1] 0.003 | silmitasertib 0.003 | [2] 0.014 | entospletinib -0.057

TTL (UniProt Q8NG68)
active: vorinostat -0.376
inactive: [1] -0.027 | silmitasertib 0.021 | [2] 0.057 | entospletinib 0.138

TRAPPC10 (UniProt P48553)
inactive: [1] 0.015 | silmitasertib 0.005 | [2] 0.049 | entospletinib 0
active: vorinostat -0.248

UBAP2L isoform 5 (UniProt Q14157)
inactive: [1] 0.013 | vorinostat 0.126 | silmitasertib -0.037 | [2] -0.018 | entospletinib -0.042

TPM4 isoform 2 (UniProt P67936)
inactive: [1] 0.02 | vorinostat 0.082 | silmitasertib -0.016 | [2] -0.014 | entospletinib 0.02

TPM1 (UniProt H7BYY1)
inactive: [1] 0.057 | vorinostat 0.136 | silmitasertib -0.024 | [2] -0.049 | entospletinib 0.008

UBXN10 (UniProt Q96LJ8)
active: vorinostat -0.321
inactive: [1] -0.018 | silmitasertib -0.005 | [2] -0.002 | entospletinib 0

UBTF (UniProt P17480)
inactive: [1] -0.045 | silmitasertib 0.044 | [2] -0.012 | entospletinib 0.032
active: vorinostat -0.315

TUT4 (UniProt Q5TAX3)
inactive: [1] 0.072 | silmitasertib 0.018 | [2] -0.048 | entospletinib -0.029
active: vorinostat -0.398

UBE3B (UniProt Q7Z3V4)
active: vorinostat -0.838
inactive: [1] 0.117 | silmitasertib 0.061 | [2] 0.007 | entospletinib 0.115

UBE2D1 (UniProt P51668)
Chain of UniProt P51668 (P51668 whole entry, looked up): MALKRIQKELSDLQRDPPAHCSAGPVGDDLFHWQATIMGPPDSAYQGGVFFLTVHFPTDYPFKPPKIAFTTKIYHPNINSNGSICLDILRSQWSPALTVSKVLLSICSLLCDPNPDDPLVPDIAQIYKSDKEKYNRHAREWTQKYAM
inactive: [1] -0.01 | vorinostat 0.088 | silmitasertib -0.101 | [2] -0.001 | entospletinib 0.056

TRIM56 (UniProt Q9BRZ2)
inactive: [1] -0.022 | silmitasertib -0.043 | [2] -0.016 | entospletinib -0.004
active: vorinostat -0.428

TFCP2 (UniProt Q12800)
inactive: [1] -0.072 | silmitasertib 0.045 | [2] 0.029 | entospletinib 0.051
active: vorinostat -0.465

TPM3 (UniProt P06753)
inactive: [1] 0.004 | vorinostat 0.112 | silmitasertib 0.012 | [2] -0.004 | entospletinib 0.008

TGFBRAP1 (UniProt Q8WUH2)
Chain of UniProt Q8WUH2 (Q8WUH2 whole entry, looked up): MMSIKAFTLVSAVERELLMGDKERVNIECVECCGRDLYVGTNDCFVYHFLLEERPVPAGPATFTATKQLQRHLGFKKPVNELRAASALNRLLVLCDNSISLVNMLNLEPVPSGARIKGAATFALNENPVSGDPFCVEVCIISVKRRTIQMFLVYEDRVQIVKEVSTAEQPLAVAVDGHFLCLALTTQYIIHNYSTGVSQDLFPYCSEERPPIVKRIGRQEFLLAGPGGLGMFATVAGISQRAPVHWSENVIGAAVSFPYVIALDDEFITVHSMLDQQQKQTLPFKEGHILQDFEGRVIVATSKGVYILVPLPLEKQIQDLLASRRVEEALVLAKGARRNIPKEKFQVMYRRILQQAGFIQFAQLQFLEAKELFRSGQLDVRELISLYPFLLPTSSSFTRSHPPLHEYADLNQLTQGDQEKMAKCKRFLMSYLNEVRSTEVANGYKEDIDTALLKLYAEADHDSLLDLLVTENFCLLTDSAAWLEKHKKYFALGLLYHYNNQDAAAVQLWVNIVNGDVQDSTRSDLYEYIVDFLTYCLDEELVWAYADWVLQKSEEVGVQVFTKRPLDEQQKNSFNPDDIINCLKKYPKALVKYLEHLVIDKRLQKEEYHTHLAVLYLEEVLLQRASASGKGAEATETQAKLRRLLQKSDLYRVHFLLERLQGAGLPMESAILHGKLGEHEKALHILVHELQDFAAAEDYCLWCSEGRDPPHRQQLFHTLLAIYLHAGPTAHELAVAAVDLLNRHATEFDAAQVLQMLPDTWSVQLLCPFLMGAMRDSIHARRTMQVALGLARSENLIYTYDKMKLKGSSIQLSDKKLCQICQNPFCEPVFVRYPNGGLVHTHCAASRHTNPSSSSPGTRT
active: vorinostat -0.433
inactive: [1] -0.039 | silmitasertib 0.051 | [2] -0.018 | entospletinib 0.024

TRNAU1AP (UniProt Q9NX07)
inactive: [1] 0.079 | vorinostat -0.178 | silmitasertib 0.026 | [2] -0.017 | entospletinib -0.047

TP53RK (UniProt Q96S44)
inactive: [1] -0.017 | vorinostat 0.049 | silmitasertib -0.19 | [2] -0.014 | entospletinib 0.031

TBL2 (UniProt Q9Y4P3)
inactive: [1] -0.035 | silmitasertib -0.007 | [2] -0.035 | entospletinib 0.02
active: vorinostat -0.292

TTI2 (UniProt Q6NXR4)
Chain of UniProt Q6NXR4 (Q6NXR4 whole entry, looked up): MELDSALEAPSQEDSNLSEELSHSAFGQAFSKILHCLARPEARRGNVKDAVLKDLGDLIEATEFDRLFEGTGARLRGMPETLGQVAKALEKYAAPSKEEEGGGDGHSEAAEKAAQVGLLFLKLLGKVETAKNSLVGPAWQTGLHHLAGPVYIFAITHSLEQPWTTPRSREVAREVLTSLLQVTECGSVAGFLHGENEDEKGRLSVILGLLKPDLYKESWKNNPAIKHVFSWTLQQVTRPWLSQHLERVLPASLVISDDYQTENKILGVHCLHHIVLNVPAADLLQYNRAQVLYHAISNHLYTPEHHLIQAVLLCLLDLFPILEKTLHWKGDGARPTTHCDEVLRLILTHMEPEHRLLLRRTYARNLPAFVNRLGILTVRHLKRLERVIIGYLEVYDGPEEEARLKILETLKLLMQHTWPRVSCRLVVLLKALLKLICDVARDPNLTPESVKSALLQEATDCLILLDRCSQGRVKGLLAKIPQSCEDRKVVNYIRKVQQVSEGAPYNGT
inactive: [1] 0.05 | silmitasertib 0.015 | [2] 0.034 | entospletinib 0.005
active: vorinostat -0.303

TECR (UniProt Q9NZ01)
inactive: [1] -0.031 | vorinostat 0.024 | silmitasertib 0.076 | [2] 0.032 | entospletinib 0.033

TTC4 (UniProt O95801)
active: vorinostat -0.498
inactive: [1] 0.013 | silmitasertib 0.022 | [2] -0.009 | entospletinib 0

TUBB6 (UniProt Q9BUF5)
active: vorinostat -0.558
inactive: [1] 0.013 | silmitasertib 0.04 | [2] 0.013 | entospletinib 0.004

TMEM87A (UniProt Q8NBN3)
inactive: [1] 0.001 | vorinostat 0.074 | silmitasertib 0.007 | [2] -0.013 | entospletinib 0.029

TRIM11 (UniProt Q96F44)
inactive: [1] 0.018 | silmitasertib 0.046 | [2] -0.035 | entospletinib -0.045
active: vorinostat -0.222

TNPO3 (UniProt Q9Y5L0)
inactive: [1] 0.017 | silmitasertib 0.015 | [2] 0.009 | entospletinib 0.022
active: vorinostat -0.317

TYW3 (UniProt Q6IPR3)
active: vorinostat -0.694
inactive: [1] 0.036 | silmitasertib 0 | [2] -0.042 | entospletinib -0.001
